Experimental data taken from PubChem BioAssay AID588719 (Southern Research Specialized Biocontainment Screening …, 2011).
Out of some 1,500 compounds screened, about 920 (61%) were called active. So high a share suggests a set chosen from earlier hits. The list shows a part of the results. Measured potencies and affinities stand elsewhere. Values without a mark were called inactive. The rule behind the calls is not given here.

Experiment: Vero 76 cell cytotoxicity, dose response, cytotoxicity control for VEEV inhibitor project (AID 588719)
Conditions: Vero 76 cells viability, cytotoxicity counter-screen; series mostly up to 25 µM; viability: at the top concentration

| Structure (SMILES) | viability [%] |
| --- | --- |
| CCN1CCC(CNCc2cn(-c3ccc(OC)cc3)nc2-c2ccccc2Cl)C1 (stereo not given) | 97.9 |
| Nc1ncnc(N2CCOCC2)n1 | 94.5 |
| O=C(COC(=O)c1ccc(O)cc1O)Nc1ccc2ccccc2c1 | 93 |
| CCOC(=O)C1(CCC(=O)OCc2ccccc2)CCCCC1=O (stereo not given) | 97.2 |
| CCC(CC)N1CCN(Cc2nc3ccc([N+](=O)[O-])cc3c(=O)n2-c2ccccc2F)CC1 | 77 |
| OCCCNc1cc(-c2ccccc2)nc2cc(-c3ccc(F)cc3)nn12 | 73.2 |
| Cc1ccc(C)c(C2=NNC(=O)CC2)c1 | 93.6 |
| Cc1cccc(C(=O)OCC(=O)N2CCN(C(=O)c3ccco3)CC2)c1O | 96.5 |
| COc1cc2nc(N3CCNCC3)nc(N)c2cc1OC | 76.1 |
| COc1ccc(C(C)=NOC(=O)c2c(-c3ccccc3Cl)noc2C)cc1CN1CCOCC1 | 87.8 |
| OCC[n+]1c2ccccc2nc2ccc(N3CCOCC3)cc21 | 97.1 |
| CC(C)Oc1ccc(C(=O)CCN2CCOCC2)cc1 | 92.7 |
| Cc1c(C(O)CN2CCN(Cc3ccc4c(c3)OCO4)CC2)c2ccccc2n1C (stereo not given) | 87.2 |
| Brc1ccc2[nH]c3c(c2c1)CCC3 | 83.3 |
| Cc1onc(-c2ccccc2)c1C(=O)NCc1ccc(F)cc1 | 85.7 |
| Cc1ccc(C)c(CN2CCC(CNC(=O)Nc3ccc(Br)cc3F)CC2)c1 | 80.7 |
| O=C1c2cc([N+](=O)[O-])cc3cc([N+](=O)[O-])cc(c23)C(=O)N1c1ccccn1 | 80.2 |
| CC(C)Cc1ccc(CN2CCCC(NC(=O)c3cccc(-n4cnnc4)c3)C2)cc1 (stereo not given) | 77.4 |
| Nc1nc(C2CC2)c(Sc2sc(N)nc2C2CC2)s1 | 79.2 |
| COc1ccc(C[C@H]2CN3C(=NC[C@H]3C)N2CCNC(=O)CCC2CCCCC2)cc1 | 93.6 |
| O[C@H]1C[C@H](c2ccc(Cl)cc2)N(CC2CCCCC2)C[C@@H]1n1cc(-c2ccc(F)cc2)nn1 | 168 |
| Cc1sc(NC(=S)NC(=O)c2ccc(C(C)(C)C)cc2)c(C#N)c1C | 71.1 |
| CC(C)(C)c1ccc(C(=O)NC(=S)Nc2sc3c(c2C#N)CCC3)cc1 | 76.9 |
| Cc1ccc(NC(=S)NNC(=S)Nc2cccc(C(F)(F)F)c2)cc1 | 88.9 |

| Structure (SMILES) | viability [%] |
| --- | --- |
| CCOC(=O)C1=C(NC(=S)NC(=O)c2ccccc2)c2ccccc2CC1(C)C | 82.3 |
| ClCCn1cnc2c(SCc3ccccc3Cl)ncnc21 | 60.7 |
| Cc1cccc2sc(N(CCCN(C)C)C(=O)c3ccc4ncsc4c3)nc12 | 76.9 |
| CC1SCC(NC(=O)c2ccc(Cl)cc2)CS1 (stereo not given) | 101 |
| Cc1cccc2c1NC1(CCCC1)CC2C (stereo not given) | 90.3 |
| C/C(CCC12CC3CC(CC(C3)C1)C2)=N\NC(N)=S | 86.5 |
| CC(=O)NNc1cc(C)nc(N)n1 | 90.7 |
| Cc1ccc(Cc2c(-c3ccc(C)cc3)nc3c4ccccc4ccn23)cc1 | 96.1 |
| Cc1cc(SC(C)C(=O)Nc2ncc(Cl)cc2Cl)nc2ccccc12 (stereo not given) | 79.2 |
| COCCn1c(SC(C)C(=O)Nc2ncc(Cl)cc2Cl)nc2ccccc21 (stereo not given) | 91.7 |
| O=C(CCCCN1CCCCC1)c1ccc2c(c1)Cc1ccccc1-2 | 76.1 |
| CCOC(=O)c1ccc(NC(=S)N(CCN(C)C)Cc2cccs2)cc1 | 74.1 |
| CCc1ccccc1Nc1nc(N)nc(COC(=O)c2cccn2C)n1 | 82.6 |
| COc1ccc(Nc2ccccc2N)cc1 | 78.8 |
| CCc1ccccc1Nc1nc(N)nc(COC(=O)CCC(=O)c2ccc(F)cc2)n1 | 88.4 |
| COc1ccc(OC)c(Nc2nc(NCCC(C)C)nc(N)c2[N+](=O)[O-])c1 | 80 |
| CCOC(=O)c1c(S(=O)(=O)N2CCC(C)CC2)c(C)n(C)c1C | 100 |
| Cn1c(SCC(=O)c2ccccc2)nnc1-c1ccccn1 | 96.8 |
| CCc1cc(C(=O)c2ccc(OC)cc2)c(NC(=O)CN2CCN(C)CC2)s1 | 72 |
| O=C(Nc1ccccc1)N1CCN(C2c3ccccc3-c3ccccc32)CC1 | 87.6 |
| Cc1ccc(-c2nc(CCN3C(=O)c4ccccc4C3=O)cs2)cc1 | 101 |
| CCN(CC)c1ccc(S(=O)(=O)N2CCOCC2)cc1NC(=O)COC(=O)/C=C/c1ccc(C)o1 | 72.2 |
| CC(=O)N1CCC(C(=O)Nc2cc(S(=O)(=O)N3CCCCC3)ccc2C)CC1 | 94 |
| COCOCCn1cc(CN2CCS(=O)(=O)N(Cc3ccc(-c4ccc(F)nc4)cc3)C(CC(C)C)C2=O)nn1 (stereo not given) | 79.3 |

| Structure (SMILES) | viability [%] |
| --- | --- |
| CN1CCN(c2ccc(-c3cccc(NC(=O)COc4ccc(Cl)cc4Cl)c3)nn2)CC1 | 89.2 |
| Cc1ccc(C(C[N+](=O)[O-])Sc2ccc(N)cc2)cc1 (stereo not given) | 91.3 |
| COc1ccc(CCNc2cc(C)nc3c(-c4ccccc4)cnn23)cc1OC | 75.9 |
| CCOC(=O)C1CCN(C(c2ccccn2)c2c(C)[nH]c3ccccc23)CC1 (stereo not given) | 83.3 |
| O=c1[nH]c(-c2ccccn2)nc2sc(-c3ccccc3)cc12 | 44.6 |
| C=CCn1c(SCC(=O)c2cccs2)nc2sc(C)c(C)c2c1=O | 70.5 |
| Cn1c(=O)c2[nH]c(CSCc3ccccc3)nc2n(C)c1=O | 90.8 |
| Cc1ccc(CNc2ccc(O)cc2)cc1 | 93.9 |
| CN1C/C(=C\c2ccc(N3CCOCC3)cc2)C(=O)/C(=C/c2ccc(N3CCOCC3)cc2)C1 | 89.8 |
| O=C(/C=C/c1ccc2c(c1)OCO2)c1ccccn1 | 88.9 |
| Nc1cnn(C2OC(CO)C(O)C2O)c(=O)n1 (stereo not given) | 76.1 |
| Cc1ccccc1Oc1ccc2c(c1)[C@@H]1C[C@H](N(C)C(=O)c3ccco3)[C@H]([C@H](C)O)C(=O)N1CC2 | 94 |
| CCOC(=O)c1oc2ccc(Br)cc2c1NC(=O)CN1CCN(C)CC1 | 71.7 |
| CCOc1ccc(-c2c(C(=O)N/N=C(\C)c3cccs3)nnn2-c2nonc2N)cc1 | 85.8 |
| Cc1nn(CC(=O)Nc2nccs2)c(C)c1[N+](=O)[O-] | 101 |
| O=C1CCCCC1Nc1ccc2ccccc2c1 (stereo not given) | 77.6 |
| CC(C)(C)C1CCC(=NNc2ccc(S(N)(=O)=O)cc2[N+](=O)[O-])CC1 (stereo not given) | 75.6 |
| NC(=S)N/N=C/c1ccc(-c2ccc(SC(F)F)cc2)o1 | 85.5 |
| CCN1CCN(CCCNC(=O)c2cc3c(s2)-c2ccccc2OC3)CC1 | 72.1 |
| CCN(CC)CCCNC(=O)c1ccc2c(Cl)c3c(nc2c1)CCCC3 | 71.7 |
| O=C1CC(/C=C/c2ccc(Cl)cc2)=Nc2ccccc2N1 | 103 |
| CN1CCN(NC(=O)c2cc(-c3cccc(Cl)c3)nc3ccccc23)CC1 | 73.1 |
